Assay results taken from PubChem BioAssay AID1650 (Southern Research Specialized Biocontainment Screening …, 2009).
Results with a measured potency or affinity are listed apart. The source made the active and inactive calls. No rule for the calls is given here.

Test: mammalian cell viability reduction – secondary assay, cytotoxicity control for West Nile virus antiviral project, dose response (AID 1650)
Settings: Mammalian host cell viability, cytotoxicity counter-screen; series mostly up to 10 µM

Structure (SMILES) | outcome
CCc1cc(-c2[nH]ncc2-c2ccc(OC)cc2)c(O)cc1O | inactive
COc1cc(CNC(C)(C)CO)ccc1OCC(=O)Nc1ccc(Br)cc1 | inactive
Cc1cc(C)cc(N(CC(=O)NCc2ccco2)S(=O)(=O)c2c(C)noc2C)c1 | inactive
COc1ccc(CCNC(=O)COc2ccc(S(=O)(=O)NCC(C)C)cc2Cl)cc1OC | inactive
O=C(NCCCn1ccnc1)c1cc2nc(-c3ccc(Br)cc3)cc(C(F)(F)F)n2n1 | inactive
CCN(CC)CCNC(=O)c1ccc(NC(=O)C2CCN(c3ncnc4sc(C)c(C)c34)CC2)cc1 | inactive
CCC(C)NC(=O)/C(=C/c1ccco1)c1ccccc1 (stereo not drawn) | inactive
Cc1ccc2nc(N(CCCN(C)C)C(=O)c3cc(-c4cccs4)nc4ccccc34)sc2c1 | inactive
CC1CCN(c2nc3ccc(C(=O)NCCCN4CCCCC4C)cc3s2)CC1 (stereo not drawn) | inactive
CN(C)CC(O)COc1ccc(C(C)(C)c2ccc(OCC(O)CN(C)C)cc2)cc1 (stereo not drawn) | inactive
N#Cc1cc(-c2ccc(Cl)cc2)cnc1Sc1ccc(F)cc1 | inactive
CCCCCCn1c(SCC(=O)Nc2cc(C)on2)nc2ccccc2c1=O | inactive
O=C1c2ccccc2C2=Nc3ccccc3SC(c3ccc(Cl)cc3)C12 (stereo not drawn) | inactive
Cn1c(=O)n(CCCOc2ccc(Br)cc2)c2ccccc21 | inactive
CC(C)C(C(=O)Nc1ncn[nH]1)N1C(=O)c2ccccc2C1=O (stereo not drawn) | inactive
CCN1C/C(=C/c2ccc(N3CCOCC3)cc2)C(=O)/C(=C/c2ccc(N3CCOCC3)cc2)C1 | inactive
CCCCOc1ccc(C(=O)N/N=C/c2ccc(OCCN3CCCCC3)c(OC)c2)cc1 | inactive
Cc1onc(-c2ccccc2Cl)c1C(=O)O/N=C(\N)c1ccc([N+](=O)[O-])o1 | inactive
CC1(C)CC(NC(=O)COc2cc3oc(=O)c4c(c3cc2Cl)CCC4)CC(C)(C)N1 | inactive
CCc1ccc2nc(N(CCCN(C)C)C(=O)c3ccc4c(c3)OCCO4)sc2c1 | inactive
COc1ccc(S(=O)(=O)NC2CCCC2)c(Cl)c1Cl | inactive

Structure (SMILES) | outcome
CC(=O)N1CCN(CC(=O)Nc2c(Cl)ccc(C)c2Cl)CC1 | inactive
CCc1ccc2nc(N(CCCN(C)C)C(=O)c3ccc(S(=O)(=O)N4CCCc5ccccc54)cc3)sc2c1 | inactive
CCN(CC)CCn1c(=N)n(CC(=O)c2ccc(Br)s2)c2ccccc21 | inactive
CCN(CC)S(=O)(=O)c1ccc(OC)c(NC(=O)c2cccc([N+](=O)[O-])c2C)c1 | inactive
CCOc1ccc(-c2cc(C(=O)NCCCN3CCCC3)c3ccccc3n2)cc1 | inactive
Cc1ccc2oc(=O)c3cc(C(=O)NCCCN4CC(C)CC(C)C4)sc3c2c1 (stereo not drawn) | inactive
COC(=O)C1(O)CC(C(C)C)=NN1C(=O)c1ccc(Cl)cc1 (stereo not drawn) | inactive
CCN(CC)CCNC(=O)c1ccc(NC(=O)/C=C/c2ccc3ccccc3n2)cc1 | inactive
COc1ccc(-c2cc(C(=O)c3c(N)n(C)c(=O)n(C)c3=O)c3ccccc3n2)cc1OC | inactive
O=C(Nc1cccc(-c2cccc(Cl)c2)c1)C1CCN(CC2CCOC2)CC1 (stereo not drawn) | inactive
COc1ccc(-c2csc(N(CCCN(C)C)C(=O)c3ccccc3Cl)n2)cc1 | inactive
CCOC(=O)c1c(CN2CCN(C)CC2)n(C)c2cc(Br)c(OC)cc12 | inactive
O=[N+]([O-])c1ccc(COc2ccc(-c3[nH]ncc3-c3ccc(Cl)cc3)c(O)c2)cc1 | inactive
Cc1cccc(OCC(O)Cn2c(=N)n(CCN3CCCCC3)c3ccccc32)c1 (stereo not drawn) | inactive
CN1CCCC1CCNc1ccc2c(=O)c3ccccc3oc2c1 (stereo not drawn) | inactive
CCOC(=O)c1cc(-c2ccc(OC)cc2F)nc2c1c(C)nn2CCC#N | inactive
C=CCn1cc(C(=O)NCCCOCC)c(=O)c2cc(S(=O)(=O)N(CC)CC)ccc21 | inactive
CN1/C(=C\C(=S)NC(=O)c2cccc(Br)c2)C(C)(C)c2ccccc21 | inactive
CCCC1(c2ccccc2)NC(=O)N(CC(=O)Nc2sc(-c3ccccc3)cc2C(=O)OCC)C1=O (stereo not drawn) | inactive
O=C(CNC(=S)N(Cc1ccccc1F)C1CCCCC1)NCC1CCCO1 (stereo not drawn) | inactive
NS(=O)(=O)c1ccc(NC(=O)c2cc(-c3cc(Cl)ccc3O)n[nH]2)cc1 | inactive

Structure (SMILES) | outcome
CN(C)CCNC=C(C(=O)Nc1ccc(Cl)cc1Cl)C(=O)Nc1ccc(Cl)cc1Cl | inactive
CCN(CC)CCNC(=O)C1CCN(S(=O)(=O)c2c(C)noc2/C=C/c2ccccc2F)CC1 | inactive
COc1cc(C(CCN2CCCC(C)C2)c2c(OC)cc(OC)c3c(-c4ccccc4)cc(=O)oc23)cc(OC)c1OC (stereo not drawn) | inactive
CN1CCN(NC(=O)c2cc(-c3ccc(Br)s3)nc3ccccc23)CC1 | inactive
COc1cccc(C2CC(c3c(-c4ccccc4)c4cc(Cl)ccc4[nH]c3=O)=NN2S(C)(=O)=O)c1OC (stereo not drawn) | inactive
Cc1cc2nc(Sc3c([N+](=O)[O-])nc(C)n3Cc3ccccc3)[nH]c2cc1C | inactive
c1ccc(-c2ccc(-c3[nH]ncc3CN3CCC(N4CCSCC4)CC3)cc2)cc1 | inactive
CCOC(=O)C(=CNc1ccc2c(c1)nnn2-c1ccc(Cl)cc1)C(=O)OCC | inactive
N#Cc1ccc(-c2ccc(F)cc2)nc1Oc1ccc(Cl)c(Cl)c1 | inactive
CN(C)CCCN(C(=O)c1ccco1)c1nc2ccc(Cl)cc2s1 | inactive
O=C(Nc1ccc(F)cc1)c1nc[nH]c1C(=O)Nc1ccccc1[N+](=O)[O-] | inactive
CN1C(=O)/C(=C\C(=O)c2cccs2)c2ccccc21 | inactive
Cc1cc(N2CCCC2)nc2ccc(NC(=S)NCCCN3CCC(C)CC3)cc12 | inactive
CCN1CCN(C(=S)Nc2ccc3nc(N4CCN(CC)CC4)cc(C)c3c2)CC1 | inactive
COc1ccc(C2c3[nH]c4ccccc4c3CCN2C(=O)c2cc3ncccn3n2)c(F)c1 (stereo not drawn) | inactive
N#Cc1ncc(-c2ccc3c(c2)OCCOCCOCCOCCOCCO3)nc1C#N | inactive
COc1ccc(-c2nc(CN3CCC(C(=O)NC4CCN(Cc5ccccc5)CC4)CC3)c(C)o2)cc1OC | inactive
CC(C)n1cc(CN2CCCC(C(=O)Nc3cccc(-c4cc5ccccc5[nH]4)c3)C2)cn1 (stereo not drawn) | inactive
O=C(CCN1C(=O)/C(=C\c2ccccc2Cl)SC1=S)N1CCN(c2ccccc2)CC1 | inactive
COc1cc(NC(=O)c2cc([N+](=O)[O-])ccc2Br)ccc1NC(=O)c1ccco1 | inactive
CCn1nc(C)c(CN2CCC(C(=O)Nc3cccc(-c4cccc(F)c4)c3)CC2)c1C | inactive
